Records with an inconclusive call do not appear. A structure can be active in one record and inactive in another. The source made the active and inactive calls. Rule for the calls, unless noted: active = hit-call score of the fitted dose curve at least 0.9, where 1 is the maximum; inconclusive = response in the unintended direction; inactive = score below 0.9.
What was measured:
[1] = read-out: sulfotransferase 2A1 (SULT2A1), SULT2A1 (gene 6822); test: LTEA_HepaRG_SULT2A1: Life Technologies and Expression Analysis (LTEA) Assay for sulfotransferase 2A1 (SULT2A1) using HepaRG (AID 2283531; active = hit-call score of the fitted dose curve at least 0.9, where 1 is the maximum; inactive = score below 0.9); conditions: mRNA level, 48 h; actives raise or lower the signal
In short: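 Gene-expression endpoint in a human liver cell line: SULT2A1 mRNA change after 48 h chemical treatment, curves fitted in both directions relative to 0.5% DMSO vehicle. Concentrations spanned eight half-log steps from 100 uM.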

[2] = read-out: Transforming Growth Factor (TGFA), TGFA (gene 7039); test: LTEA_HepaRG_TGFA: Life Technologies and Expression Analysis (LTEA) Assay for Transforming Growth Factor (TGFA) using HepaRG (AID 2283532; active = hit-call score of the fitted dose curve at least 0.9, where 1 is the maximum; inactive = score below 0.9); conditions: mRNA level, 48 h; actives raise or lower the signal
In short: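 HepaRG (human liver line), 48 h exposure, 8 conc. half-log down from 100 uM, 0.5% DMSO vehicle, duplicates; serum-free induction medium. TGFA mRNA by TaqMan qRT-PCR, ACTB/GAPDH/POLR2A normalization; gain/loss fit vs DMSO.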

[3] = read-out: Transforming Growth Factor (TGFB1), TGFB1 (gene 7040); test: LTEA_HepaRG_TGFB1: Life Technologies and Expression Analysis (LTEA) Assay for Transforming Growth Factor (TGFB1) Transporter using HepaRG (AID 2283533; active = hit-call score of the fitted dose curve at least 0.9, where 1 is the maximum; inactive = score below 0.9); conditions: mRNA level, 48 h; actives raise or lower the signal
In short: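 Eight-point concentration-response (max 100 uM, half-log) in HepaRG under serum-free induction conditions, 48 h. TGFB1 mRNA by qRT-PCR, housekeeping-normalized.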

TIMP1, TIMP1 (gene 7076) = test: LTEA_HepaRG_TIMP1: Life Technologies and Expression Analysis (LTEA) Assay for TIMP1 using HepaRG (AID 2283534; active = hit-call score of the fitted dose curve at least 0.9, where 1 is the maximum; inactive = score below 0.9;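 note: TaqMan qRT-PCR signal normalized to ACTB GAPDH and POLR2A housekeeping genes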); conditions: mRNA level, 48 h; actives raise or lower the signal
In short: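 TIMP1 induction or repression in HepaRG cells after 48 h chemical exposure (eight concentrations, highest 100 uM), assessed by normalized qRT-PCR with bidirectional fitting to DMSO controls.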

[4] = read-out: Thyroid Hormone Responsive (THRSP), THRSP (gene 7069); test: LTEA_HepaRG_THRSP: Life Technologies and Expression Analysis (LTEA) Assay for Thyroid Hormone Responsive (THRSP) using HepaRG (AID 2283536; active = hit-call score of the fitted dose curve at least 0.9, where 1 is the maximum; inactive = score below 0.9); conditions: mRNA level, 48 h; actives raise or lower the signal
In short: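 mRNA induction or loss relative to 0.5% DMSO vehicle was fitted bidirectionally across an eight-point curve whose highest exposure was 100 uM. Human HepaRG liver cells received chemicals in duplicate over 48 h before RNA extraction.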

[5] = read-out: Cellular tumor antigen p53 (Homo sapiens) (UniProt P04637); test: LTEA_HepaRG_TP53: Life Technologies and Expression Analysis (LTEA) Assay for Tumor Protein P53 (TP53) using HepaRG (AID 2283537; active = hit-call score of the fitted dose curve at least 0.9, where 1 is the maximum; inactive = score below 0.9); conditions: mRNA level, 48 h; actives raise or lower the signal
In short: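 Differentiated HepaRG cells in serum-free induction medium exposed 48 h in duplicate to 8 half-log concentrations, top 100 uM, 0.5% DMSO. TP53 mRNA by TaqMan qRT-PCR (Fluidigm), normalized to ACTB, GAPDH, POLR2A; fitted bidirectionally versus DMSO.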

[6] = read-out: UDP glucuronosyltransferase (UGT1A1), UGT1A1 (gene 54658); test: LTEA_HepaRG_UGT1A1: Life Technologies and Expression Analysis (LTEA) Assay for UDP glucuronosyltransferase (UGT1A1) using HepaRG (AID 2283538; active = hit-call score of the fitted dose curve at least 0.9, where 1 is the maximum; inactive = score below 0.9); conditions: mRNA level, 48 h; actives raise or lower the signal
In short: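 Differentiated human HepaRG cells in serum-free induction medium were exposed in duplicate for 48 h to eight half-log concentrations up to 100 uM in 0.5% DMSO. UGT1A1 mRNA was quantified by TaqMan qRT-PCR, normalized to ACTB, GAPDH and POLR2A, and fitted bidirectionally against DMSO.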

[7] = read-out: UDP glucuronosyltransferase (UGT1A6), UGT1A6 (gene 54578); test: LTEA_HepaRG_UGT1A6: Life Technologies and Expression Analysis (LTEA) Assay for UDP glucuronosyltransferase (UGT1A6) using HepaRG (AID 2283539; active = hit-call score of the fitted dose curve at least 0.9, where 1 is the maximum; inactive = score below 0.9); conditions: mRNA level, 48 h; actives raise or lower the signal
In short: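 Measures mRNA change in HepaRG hepatic cells exposed 48 h to chemicals (eight-point, maximum 100 uM, 0.5% DMSO vehicle) in serum-free induction medium. Expression normalized to endogenous controls; DMSO served as negative control and baseline.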

[8] = read-out: X-box binding protein 1 (XBP1), XBP1 (gene 7494); test: LTEA_HepaRG_XBP1: Life Technologies and Expression Analysis (LTEA) Assay for X-box binding protein 1 (XBP1) using HepaRG (AID 2283540; active = hit-call score of the fitted dose curve at least 0.9, where 1 is the maximum; inactive = score below 0.9); conditions: mRNA level, 48 h; actives raise or lower the signal
In short: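 Eight concentrations (half-log, highest 100 uM, 0.5% DMSO) tested in duplicate on HepaRG cells over 48 h in serum-free induction medium; qRT-PCR of XBP1 normalised to ACTB, GAPDH, POLR2A.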

[9] = LTEA_HepaRG_LDH_cytotoxicity: Cytotoxicity Assessment in the Life Technologies and Expression Analysis (LTEA) Assay (AID 2283563);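 for AC50: LDH activity released into spent culture medium as a marker of cell death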
In short: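 Spent-medium LDH after 48 h chemical exposure of HepaRG cells in serum-free induction medium; eight concentrations, half-log dilutions from 100 uM, duplicate wells, fitted upward relative to 0.5% DMSO.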

[10] = ATG_XTT_Cytotoxicity: Cytotoxicity Assessment in the Attagene TRANS-FACTORIAL HepG2 Assay (AID 2283584)
In short: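 24 h chemical exposure of reporter-transfected HepG2; XTT signal loss vs DMSO indicates cytotoxicity.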

[11] = TOX21_p53_BLA_p2_viability: Viability Assessment in the Tox21 HCT-116 p53 Agonism Beta-lactamase Assay, Phase 2 (AID 2283591);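 note: compound exposure lasted 16 h at 37 °C; actives lower the ATP signal meaning cytotoxicity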
In short: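 Cytotoxicity readout: CellTiter-Glo ATP luminescence, 30 min at room temperature, after the beta-lactamase read. Cells were HCT116 exposed 16 h at 37C to compounds pin-transferred at 217-fold dilution from DMSO stocks.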

[12] = biological target: Cellular tumor antigen p53 (Homo sapiens) (UniProt P04637); test: TOX21_p53_BLA_p2_ratio: Tox21 HCT-116 p53 Agonism Beta-lactamase Assay, Ratio, Phase 2 (AID 2283592)
Chain of Cellular tumor antigen p53 (Homo sapiens) (P04637 whole entry, looked up): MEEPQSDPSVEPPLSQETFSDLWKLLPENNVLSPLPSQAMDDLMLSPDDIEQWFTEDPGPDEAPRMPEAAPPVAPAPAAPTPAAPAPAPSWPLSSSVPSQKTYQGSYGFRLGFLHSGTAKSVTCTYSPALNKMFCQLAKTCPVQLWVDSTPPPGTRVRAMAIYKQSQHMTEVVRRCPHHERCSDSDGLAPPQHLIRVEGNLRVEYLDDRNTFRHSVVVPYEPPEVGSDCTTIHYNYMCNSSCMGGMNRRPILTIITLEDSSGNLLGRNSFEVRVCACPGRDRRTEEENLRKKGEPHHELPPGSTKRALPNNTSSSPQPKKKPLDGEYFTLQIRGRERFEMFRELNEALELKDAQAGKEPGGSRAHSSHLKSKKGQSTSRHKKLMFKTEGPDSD
In short: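 Human colon HCT116 cells with an inducible p53 beta-lactamase reporter are exposed to test chemicals for 16 h at 37C. Reporter induction is read as the 460/530 nm emission ratio after CCF4-AM loading, normalized to DMSO.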

[13] = biological target: Cellular tumor antigen p53 (Homo sapiens) (UniProt P04637); test: TOX21_p53_BLA_p3_ratio: Tox21 HCT-116 p53 Agonism Beta-lactamase Assay, Ratio, Phase 3 (AID 2283596)
In short: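 HCT116 p53-bla cells (4000/well) given compound in DMSO (217-fold dilution) after 5 h, incubated 16 h at 37C. CCF4-AM substrate 2 h at room temperature; 460/530 nm emission ratio, gain fitted against DMSO.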

[14] = TOX21_p53_BLA_p4_viability: Viability Assessment in the Tox21 HCT-116 p53 Agonism Beta-lactamase Assay, Phase 4 (AID 2283597);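 note: hits lower the luminescence signal meaning cytotoxicity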
In short: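 Luminescent ATP readout (CellTiter-Glo, 30 min, room temperature) in the same wells as the p53 bla ratio. HCT116 cells were treated for 16 h at 37C with DMSO-dissolved compounds.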

[15] = biological target: Cellular tumor antigen p53 (Homo sapiens) (UniProt P04637); test: TOX21_p53_BLA_p5_ratio: Tox21 HCT-116 p53 Agonism Beta-lactamase Assay, Ratio, Phase 5 (AID 2283599)
In short: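 Beta-lactamase reporter ratio (blue 460 nm over green 530 nm, 405 nm excitation) after 2 h CCF4-AM loading, in HCT-116 cells exposed 16 h at 37 C to compounds pinned at 217-fold dilution. Increases relative to DMSO baseline scored.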

[16] = read-out: Tumor necrosis factor receptor 1 (TNFRSF1A), TNFRSF1A (gene 7132); test: LTEA_HepaRG_TNFRSF1A: Life Technologies and Expression Analysis (LTEA) Assay for Tumor necrosis factor receptor 1 (TNFRSF1A) using HepaRG (AID 2283535; active = hit-call score of the fitted dose curve at least 0.9, where 1 is the maximum; inactive = score below 0.9); conditions: mRNA level, 48 h; actives raise or lower the signal
In short: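 Assay uses 48 h chemical treatment of differentiated HepaRG monolayers, tested in duplicate at eight concentrations from 100 uM downward in 0.5% DMSO. mRNA is normalized to ACTB, GAPDH and POLR2A, with induction or suppression fitted relative to vehicle.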

[17] = TOX21_p53_BLA_p3_viability: Viability Assessment in the Tox21 HCT-116 p53 Agonism Beta-lactamase Assay, Phase 3 (AID 2283593);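 note: cells exposed to compound for 16 h before reading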
In short: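 Cellular ATP was quantified by CellTiter-Glo luminescence, read after 30 min at room temperature. Beforehand, HCT116 cells (4000/well) received compound 5 h post-seeding, 217-fold diluted from DMSO, then incubated 16 h at 37C.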

[18] = TOX21_p53_BLA_p5_viability: Viability Assessment in the Tox21 HCT-116 p53 Agonism Beta-lactamase Assay, Phase 5 (AID 2283600)
In short: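 Seeded cells (4000/well) settle 5 h before compound addition. Plates then incubate 16 h at 37C, receive FRET substrate for 2 h, and finally CellTiter-Glo, with luminescence measured after a 30 min room-temperature incubation.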

[19] = biological target: Cellular tumor antigen p53 (Homo sapiens) (UniProt P04637); test: TOX21_p53_BLA_p4_ratio: Tox21 HCT-116 p53 Agonism Beta-lactamase Assay, Ratio, Phase 4 (AID 2283601)
In short: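 Signal is the blue/green (460nm/530nm) ratio of cleaved versus uncleaved CCF4-AM substrate, read after 2 h substrate loading. Cells were HCT116 carrying the p53-responsive beta-lactamase reporter, dosed 16 h at 37C, 5% CO2; CellTiter-Glo measured in parallel.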

Measured: AC50

CCCCN(CCCC)CCCC
not listed: [16] | [17] | [18] | [19]
inactive: all other assays above

Cc1cccc(C)c1O
not listed: [5]
inactive: all other assays above

Nc1ccccc1N
inactive: TIMP1, TIMP1 (gene 7076) | [11] | [12] | [17] | [13] | [14] | [15] | [18] | [19]
active: [1] 85.9 µM | [2] 50 µM | [3] 29.6 µM | [4] 50 µM | [5] 50 µM | [6] 85 µM | [7] 75.8 µM | [8] 88.2 µM | [9] 68.6 µM | [13] 68.5 µM | [14] 23 µM

OC[C@@H](O)[C@@H](O)[C@H](O)[C@H](O)CO
not listed: [5] | [14]
inactive: all other assays above

Cc1nc(-c2ccc3c(c2)CCN(CCC2CCC(NC(=O)/C=C/c4ccc(F)cc4)CC2)CC3)no1 (centres undefined)
active: [15] 37.9 µM
not listed: [5] | [17]
inactive: all other assays above

CC(=O)OCCOCCOCCOC(C)=O
not listed: [16] | [18]
inactive: all other assays above
